Hits are enriched below; roughly 6.6% of the tested compounds scored in any of these assays.
RGS4 inh: Inhibitors of Regulator of G Protein Signaling (RGS) 4: qHTS; Transcreener GDP fluorescence polarization, RGS4-accelerated GTP hydrolysis; Potency, µM (highest dose often 114 µM), for the others: at the highest dose activity change, negative = inhibition, usual class: inhibitors; 0.039% of 390,000 active; also: % is scaled to controls: 0 for no effect and ±100 for the full control effect; nearly all actives have a fitted effect of over 75% in size
Target sequence (P49798 whole entry, looked up): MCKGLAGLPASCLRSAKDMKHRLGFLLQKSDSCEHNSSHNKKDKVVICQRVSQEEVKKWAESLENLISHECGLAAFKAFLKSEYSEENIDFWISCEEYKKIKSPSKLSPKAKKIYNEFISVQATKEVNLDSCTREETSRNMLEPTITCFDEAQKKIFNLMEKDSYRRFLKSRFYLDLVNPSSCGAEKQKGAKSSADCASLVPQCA
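MLSMR compounds (23 nl, pin-transferred) preincubated 10 min at room temperature with a 500nM (2x) first reagent, then RGS4 at 900nM (2x) plus Transcreener GDP mix added; fluorescence polarization (620/688 nm) read before and after 90 min at 30 °C.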
SW480 rereplic: A quantitative high throughput screen for small molecules that induce DNA re-replication in SW480 colon adenocarcinoma cells. SW480 DNA re-replication, Hoechst DNA content imaging, 48 h. AID 624297, 2012. 1.8% of 340,000 active. Potency, µM (doses to about 46.1 µM), inactives show at the top dose re-replication activation, actives largely listed as activators; also: % of control where 0% means no effect; nearly all actives have a fitted effect of over 55% in size
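Treated cells incubate 48 hr (37 C, 5% CO2), are stained 40 min with Hoechst, and nuclear fluorescence is enumerated; a rise in nuclei with high DNA signal marks re-replication.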
KB-3-1 cytotox: qHTS assay for MDR1-selective chemotherapeutics: Primary screen using the parental adenocarcinoma cell KB-3-1; KB-3-1 viability, CellTiter-Glo ATP luminescence, 72 h; 1.4% of 400,000 active; Potency, µM (titrated, usually from 46.1 µM), actives largely listed as cytotoxic; also: % is scaled to controls: 0 for no effect and ±100 for the full control effect; nearly all actives have a fitted effect of over 60% in size
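KB-3-1 cells, DMEM (no phenol red) + 10% FBS; compound by pin transfer, 72 h, 37 °C. Readout: CellTiter-Glo luminescence after 10 min. Data normalized, curve-fitted.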
TSG101-PTAP inh: qHTS Assay for Iinhibitors of HIV-1 Budding by Blocking the Interaction of PTAP/TSG101; Tumor susceptibility gene 101 protein (Homo sapiens), Q99816; Fluorescence polarization, FITC-PTAP peptide / Tsg101 binding; Potency, µM (doses to about 115 µM), for the others: at the highest dose activity change, negative = inhibition, hits mostly inhibitors; 340,000 tested, under 10 active; AID 493005, 2010; active = well fitted inhibition curve with a large enough effect in the main read-out, with a control signal flat, not every such curve was filed as active; inconclusive = small, poorly fitted or top-dose-only effect, or effect the other way, or a change in a side signal; inactive = no such curve, though single readings can be large or run the other way; also: % of control where 0% means no effect
Target sequence (Q99816 whole entry, looked up): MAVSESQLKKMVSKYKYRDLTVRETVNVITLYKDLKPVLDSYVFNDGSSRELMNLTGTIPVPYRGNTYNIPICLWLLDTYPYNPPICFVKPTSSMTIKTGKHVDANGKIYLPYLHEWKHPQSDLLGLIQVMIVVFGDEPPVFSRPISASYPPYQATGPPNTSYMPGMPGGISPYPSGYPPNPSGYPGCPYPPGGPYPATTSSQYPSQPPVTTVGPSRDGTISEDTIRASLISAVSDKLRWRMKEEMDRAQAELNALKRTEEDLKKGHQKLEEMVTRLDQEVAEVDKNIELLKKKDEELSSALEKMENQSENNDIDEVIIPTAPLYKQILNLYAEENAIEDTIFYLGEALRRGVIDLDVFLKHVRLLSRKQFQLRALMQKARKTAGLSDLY
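Tsg101 binding domain (10 uM final) was mixed with compound and a FITC-labeled PTAP peptide (50 nM final) in HEPES pH 7.5 buffer with NaCl, Tween 20, EDTA and TCEP; fluorescence polarization was read after 20 min at r.t.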
MCF10A rerep: A quantitative high throughput screen for small molecules that induce DNA re-replication in MCF 10a normal breast cells | Potency, µM (highest dose often 46.1 µM), inactives show top-dose activity, positive = re-replication, usual class: activators | MCF 10A DNA re-replication, Hoechst nuclear intensity, 48 h | 2.9% of 350,000 active; also: % of control where 0% means no effect; nearly all actives have a fitted effect of over 50% in size
KB-V1 cytotox: qHTS assay for MDR1-selective chemotherapeutics: Primary screen using the drug-selected MDR subline cells KB-V1; KB-V1 MDR cells viability, CellTiter-Glo, 72 h; Potency, µM (top dose mostly 46.1 µM), hits mostly cytotoxic; 3.4% of 400,000 active; AID 1347076, 2019; also: % is scaled to controls: 0 for no effect and ±100 for the full control effect; nearly all actives have a fitted effect of over 60% in size
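KB-V1, DMEM (no phenol red) + 10% FBS; cpd pin-transferred, titration series; 72 h, 37 degrees C; CellTiter-Glo, luminescence. Data normalized, curve-fit.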
* = called active by the depositor; ! = not active in a repeat; [ ] = dose if it differs, or a comment. Unless noted, calls follow the shape of the dose curve; as a rule, active = well fitted curve in the direction sought with a large enough effect; inconclusive = small, poorly fitted or top-dose-only effect, or another doubt; inactive = no such curve, though single readings can be large; an effect the other way counts as inactive or inconclusive. Potency is read from the fitted curve at half-maximal effect.

Results for O=C1NC(=S)/C(=C\c2ccc(-c3ccccc3Cl)o2)S1 ?
RGS4 inh: inconclusive; SW480 rereplic: -49%; KB-3-1 cytotox: inconclusive; TSG101-PTAP inh: inconclusive; MCF10A rerep: 6.5µM*; KB-V1 cytotox: inactive

What do the screens show for `C#CC(C)(CC)NC(=O)Cn1nnc(-c2ccc(OCc3ccccc3F)cc2)n1` (stereo unspecified)?
RGS4 inh: 0%; KB-3-1 cytotox: inactive; KB-V1 cytotox: inactive

How did Cc1ccc(C)c(S(=O)(=O)ON2C(=O)c3ccccc3C2=O)c1 do in these assays?
RGS4 inh: inconclusive; SW480 rereplic: inconclusive; KB-3-1 cytotox: inconclusive; TSG101-PTAP inh: -3%; MCF10A rerep: 5.8µM*; KB-V1 cytotox: inactive

Results for O=C(Cn1cnc2c(cnn2-c2ccc(Cl)cc2)c1=O)N1CCN(c2ccccc2)CC1 ?
RGS4 inh: 10%; SW480 rereplic: -3%; KB-3-1 cytotox: inactive; TSG101-PTAP inh: 2%; MCF10A rerep: 17%; KB-V1 cytotox: 5.2µM*

What do the screens show for `O=C(Nc1sc2c(c1C(=O)c1ccccc1)CCCC2)c1cccnc1`?
RGS4 inh: 23%; SW480 rereplic: -3%; KB-3-1 cytotox: inactive; TSG101-PTAP inh: -2%; MCF10A rerep: 12%; KB-V1 cytotox: inactive

What do the screens show for `Cc1ccc(-c2csc(NC(=O)c3ccc(C)o3)n2)cc1`?
RGS4 inh: -32%; SW480 rereplic: inconclusive; KB-3-1 cytotox: inactive; TSG101-PTAP inh: 2%; MCF10A rerep: inconclusive; KB-V1 cytotox: inactive

How did Cc1ccc(CC2S/C(=N/N=C/c3ccco3)NC2=O)cc1 (stereo unspecified) do in these assays?
RGS4 inh: 9%; SW480 rereplic: 6%; KB-3-1 cytotox: inactive; TSG101-PTAP inh: 2%; MCF10A rerep: 3%; KB-V1 cytotox: inactive

What do the screens show for `O=C(Nc1cnccn1)Nc1cccc(Cl)c1Cl`?
RGS4 inh: -13%; SW480 rereplic: 4%; KB-3-1 cytotox: inconclusive; TSG101-PTAP inh: -1%; MCF10A rerep: inconclusive; KB-V1 cytotox: 12µM*

What do the screens show for `CN1CC(c2ccccc2Cl)C2(COc3ccccc3C2=O)C12C(=O)Nc1ccccc12` (stereo unspecified)?
RGS4 inh: 8%; SW480 rereplic: inconclusive; KB-3-1 cytotox: inconclusive; TSG101-PTAP inh: 2%; MCF10A rerep: inconclusive; KB-V1 cytotox: inconclusive

What do the screens show for `COc1ccc(OCCNC(=O)c2cccc(Oc3ccc(C(F)(F)F)cc3[N+](=O)[O-])c2)cc1`?
RGS4 inh: -19%; SW480 rereplic: -34%; KB-3-1 cytotox: inconclusive; TSG101-PTAP inh: 1%; MCF10A rerep: inconclusive; KB-V1 cytotox: 2.9µM*

Results for CCC(=O)Nc1ccc2nc(SCCOc3ccc(C)cc3OC)sc2c1 ?
RGS4 inh: -32%; KB-3-1 cytotox: inactive; KB-V1 cytotox: inactive

How did COc1cc(OC)c(-c2nc3cnccc3n2C)cc1OC do in these assays?
RGS4 inh: 22%; SW480 rereplic: -6%; KB-3-1 cytotox: inactive; TSG101-PTAP inh: -7%; MCF10A rerep: 13%; KB-V1 cytotox: inactive

How did Cc1nc(N2CCC(C)CC2)c2c(C)c(C(=O)Nc3ccc(C(F)(F)F)cc3)sc2n1 do in these assays?
RGS4 inh: 2%; SW480 rereplic: 10%; KB-3-1 cytotox: inactive; TSG101-PTAP inh: -4%; MCF10A rerep: inconclusive; KB-V1 cytotox: inconclusive

What do the screens show for `Nc1c2ccccc2nc2ccccc12`?
RGS4 inh: -17%; SW480 rereplic: 23µM*; KB-3-1 cytotox: 5.2µM*; TSG101-PTAP inh: -5%; MCF10A rerep: 18µM*!; KB-V1 cytotox: 2.1µM*!

How did Cc1cccc2cc(C#N)c(SCCN3CCCCC3)nc12 do in these assays?
RGS4 inh: 19%[11.4 µM]; SW480 rereplic: 8.2µM*; KB-3-1 cytotox: inactive; TSG101-PTAP inh: -1%; MCF10A rerep: inconclusive; KB-V1 cytotox: inconclusive

Results for CCCCOc1ccccc1C1C(C(=O)OC)=CN(CC)C=C1C(=O)OC ?
RGS4 inh: 1%; SW480 rereplic: 12µM*; KB-3-1 cytotox: inactive; TSG101-PTAP inh: -2%; MCF10A rerep: inconclusive; KB-V1 cytotox: inactive

What do the screens show for `Clc1ccccc1CNCCCSc1nnnn1-c1ccccc1`?
RGS4 inh: 2%; KB-3-1 cytotox: inactive; KB-V1 cytotox: inactive

How did O=C1CCCC2=C1C1(CCCC1)N=C(Nc1nc3cc(Cl)ccc3o1)N2 do in these assays?
KB-3-1 cytotox: inactive; KB-V1 cytotox: inconclusive

Results for COc1ccc(/C=C/c2nccc3c2[nH]c2ccccc23)cc1 ?
RGS4 inh: -49%; KB-3-1 cytotox: inactive; KB-V1 cytotox: inactive

How did O=C(Nc1ccc(Cc2nc3ccccc3s2)cc1)c1ccncc1 do in these assays?
RGS4 inh: -8%; SW480 rereplic: 0%; KB-3-1 cytotox: 16µM*; TSG101-PTAP inh: -1%; MCF10A rerep: inconclusive; KB-V1 cytotox: 7.3µM*

Results for COc1nc(OC)nc(N2CCCCCC2)n1 ?
RGS4 inh: 13%; SW480 rereplic: -2%; KB-3-1 cytotox: inactive; TSG101-PTAP inh: -5%; MCF10A rerep: 21µM*; KB-V1 cytotox: inactive

How did Cc1ccc(C(=O)NCC(=O)OCc2c(F)cccc2Cl)cc1 do in these assays?
RGS4 inh: -14%; SW480 rereplic: 2%; KB-3-1 cytotox: inconclusive; TSG101-PTAP inh: -2%; MCF10A rerep: -1%; KB-V1 cytotox: inactive

How did CCOc1ccc(NC(=O)Cn2c(=O)n(CC(=O)NCc3ccccc3Cl)c(=O)c3sccc32)cc1 do in these assays?
RGS4 inh: -2%; KB-3-1 cytotox: inactive; KB-V1 cytotox: inactive

Results for Cc1ccc(Cn2c(SCC(=O)NCc3ccccc3Cl)nc3ccsc3c2=O)cc1 ?
RGS4 inh: -32%

What do the screens show for `NC(=O)C1CCN(C(=S)c2ccc(-c3ccc(Br)cc3)o2)CC1`?
RGS4 inh: inconclusive; SW480 rereplic: -2%; KB-3-1 cytotox: inactive; TSG101-PTAP inh: -5%; MCF10A rerep: 0%; KB-V1 cytotox: inactive

Results for CCc1cccc(CC)c1NC(=O)C(Cc1ccccc1)NS(=O)(=O)c1cccc2nsnc12 (stereo unspecified) ?
RGS4 inh: 4%; KB-3-1 cytotox: inactive; KB-V1 cytotox: inconclusive
